Source: PubChem BioAssay (NCI)
Values joined by “and” are separate entries in the source; they are usually repeats but may differ in a detail not shown here. Equal values may be shown once. About 83,000 compounds went through this panel and 20% of them were active in at least one assay; those are over-represented in the sample as a whole.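 Cells were grown in 96-well plates and exposed to the test compound at a single concentration for 48 hours; results are reported as percent growth, with values below 10 considered active.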 Active and inactive are the calls of the source.

Tests used:
Assay in all cases: NCI-60 one-dose screen, 48 h (100 = growth as untreated, 0 = no growth, -100 = all killed)
SK-MEL-2 melanoma = conditions: 10 µM
EKVX NSCLC = conditions: 10 µM
SN12C renal = conditions: 10 µM
UO-31 renal = conditions: 10 µM
TK-10 renal = system: TK-10 renal
ACHN renal = conditions: 10 µM
CAKI-1 renal = conditions: 10 µM
A498 renal = conditions: 10 µM
CCRF-CEM leukemia = conditions: 10 µM
MOLT-4 leukemia = conditions: 10 µM

Measured: growth

O=c1cc(-c2ccccc2)[nH]c(=S)[nH]1
inactive: SK-MEL-2 melanoma 98.8% | EKVX NSCLC 129% | SN12C renal 102% | UO-31 renal 79.2% | TK-10 renal; 10 µM unless noted 95.7% | ACHN renal 96.7% | CAKI-1 renal 175% | A498 renal 97.6% | CCRF-CEM leukemia 90.5% | MOLT-4 leukemia 95.3%

COC(=O)/C=C\C(=O)OC
inactive: SK-MEL-2 melanoma 114% | EKVX NSCLC 122% | SN12C renal 102% | UO-31 renal 81.1% | TK-10 renal; 10 µM unless noted 109% | ACHN renal 113% | CAKI-1 renal 112% | A498 renal 104% | CCRF-CEM leukemia 110% | MOLT-4 leukemia 87.8%

COc1ccc(C2(O)CCCCC2)cc1
inactive: SK-MEL-2 melanoma 107% | EKVX NSCLC 105% | SN12C renal 101% | UO-31 renal 97% | TK-10 renal; 10 µM unless noted 113% | ACHN renal 115% | CAKI-1 renal 100% | A498 renal 86.9% | CCRF-CEM leukemia 96.1% | MOLT-4 leukemia 97.5%

CC(=O)OC1CC2C(C)(C)OC3CC(=O)OCC32C2CCC3(C)C(=CCC3c3ccoc3)C12C (centres undefined)
inactive: SK-MEL-2 melanoma 99.5% | EKVX NSCLC 102% | SN12C renal 105% | UO-31 renal 86.9% | TK-10 renal; 10 µM unless noted 107% | ACHN renal 101% | CAKI-1 renal 98.7% | A498 renal 110% | CCRF-CEM leukemia 101% | MOLT-4 leukemia 90.8%

C#C[C@H]1CCCCCC1O (some centres undefined)
inactive: SK-MEL-2 melanoma 101% | EKVX NSCLC 104% | SN12C renal 101% | UO-31 renal 97.1% | TK-10 renal; 10 µM unless noted 109% | ACHN renal 116% | CAKI-1 renal 101% | A498 renal 99.3% | CCRF-CEM leukemia 97.1% | MOLT-4 leukemia 98.4%

CC(C)COC(=O)COC(=O)OCCOCCOC(=O)OCC(=O)OCC(C)C
inactive: SK-MEL-2 melanoma 94.2% | EKVX NSCLC 119% | SN12C renal 97.9% | UO-31 renal 89.8% | TK-10 renal; 10 µM unless noted 91.9% | ACHN renal 95.7% | CAKI-1 renal 116% | A498 renal 99.9% | CCRF-CEM leukemia 106%

CC(=O)OCC1CCCO1 (centres undefined)
inactive: SK-MEL-2 melanoma 106% | EKVX NSCLC 96% | SN12C renal 103% | UO-31 renal 92.2% | TK-10 renal; 10 µM unless noted 94.9% | ACHN renal 106% | CAKI-1 renal 101% | A498 renal 101% | CCRF-CEM leukemia 107% | MOLT-4 leukemia 97.6%

O=C(/C=C/C(=O)c1ccccc1)c1ccccc1
inactive: SK-MEL-2 melanoma 119% | EKVX NSCLC 102% | SN12C renal 108% | UO-31 renal 97.6% | TK-10 renal; 10 µM unless noted 86.9% | ACHN renal 90.1% | CAKI-1 renal 94.9% | A498 renal 85.2% | CCRF-CEM leukemia 37.9% | MOLT-4 leukemia 79.2%

O=C(NC1CCCCC1)OCc1c(COC(=O)NC2CCCCC2)c(-c2ccc(Cl)c(Cl)c2)n2c1CCC2
inactive: EKVX NSCLC 60.5% | SN12C renal 22.3% | TK-10 renal; 10 µM unless noted 35.2% | CCRF-CEM leukemia 32.9%
active: SK-MEL-2 melanoma -9.91% | UO-31 renal -13.6% | ACHN renal 5.4% | CAKI-1 renal 8.84% | A498 renal -67.7%

Nc1ccccc1C(=O)Nc1ccc(Cl)cc1Cl
inactive: SK-MEL-2 melanoma 112% | EKVX NSCLC 99.5% | SN12C renal 103% | UO-31 renal 52.4% | TK-10 renal; 10 µM unless noted 118% | ACHN renal 94% | CAKI-1 renal 69.1% | A498 renal 107% | CCRF-CEM leukemia 90.3% | MOLT-4 leukemia 77.7%

c1ccc2c(N3CCCCC3)ncnc2c1
inactive: SK-MEL-2 melanoma 92.6% | EKVX NSCLC 94% | SN12C renal 91.1% | UO-31 renal 62.5% | TK-10 renal; 10 µM unless noted 90.9% | ACHN renal 81.9% | CAKI-1 renal 91% | A498 renal 106% | CCRF-CEM leukemia 93.2% | MOLT-4 leukemia 91.2%

CCN(CC)C(=O)/C=C(/C)c1ccccc1
inactive: SK-MEL-2 melanoma 113% | EKVX NSCLC 107% | SN12C renal 104% | UO-31 renal 102% | TK-10 renal; 10 µM unless noted 107% | ACHN renal 110% | CAKI-1 renal 100% | A498 renal 86.6% | CCRF-CEM leukemia 100% | MOLT-4 leukemia 114%

CC1CC(O)CC(C)(C)C1 (centres undefined)
inactive: SK-MEL-2 melanoma 105% | EKVX NSCLC 98.8% | SN12C renal 104% | UO-31 renal 85.6% | TK-10 renal; 10 µM unless noted 102% | ACHN renal 107% | CAKI-1 renal 98.9% | A498 renal 98.7% | CCRF-CEM leukemia 96.4% | MOLT-4 leukemia 100%

CCOC(=O)C(C#N)Cc1ccccc1 (centres undefined)
inactive: SK-MEL-2 melanoma 114% | EKVX NSCLC 114% | SN12C renal 103% | UO-31 renal 94.5% | TK-10 renal; 10 µM unless noted 106% | ACHN renal 110% | CAKI-1 renal 98.7% | A498 renal 114% | CCRF-CEM leukemia 102% | MOLT-4 leukemia 123%

COc1ccc(NC(=O)CCl)cc1
inactive: SK-MEL-2 melanoma 74.9% | EKVX NSCLC 103% | SN12C renal 67.2% | UO-31 renal 90.9% | TK-10 renal; 10 µM unless noted 118% | ACHN renal 88.8% | CAKI-1 renal 97% | A498 renal 120% | CCRF-CEM leukemia 50.5% | MOLT-4 leukemia 64.4%

O=C(O)c1ccnc(Br)c1
inactive: SK-MEL-2 melanoma 105% | EKVX NSCLC 98.1% | SN12C renal 113% | UO-31 renal 91.4% | TK-10 renal; 10 µM unless noted 104% | ACHN renal 108% | CAKI-1 renal 97.8% | A498 renal 88.7% | CCRF-CEM leukemia 112% | MOLT-4 leukemia 116%

CC(=O)OCC1OC(OC2=C(CC=C(C)C)C(=O)c3ccccc3C2=O)C(OC(C)=O)C(OC(C)=O)C1OC(C)=O (centres undefined)
inactive: SK-MEL-2 melanoma 58.7% | EKVX NSCLC 15.6% | SN12C renal 52% | UO-31 renal 38.6% | TK-10 renal; 10 µM unless noted 87.4% | ACHN renal 12.8% | CAKI-1 renal 68.5% | A498 renal 22.6%
active: CCRF-CEM leukemia -25.8% | MOLT-4 leukemia -26.7%

Cc1cc(C)cc(NCCC#N)c1
inactive: SK-MEL-2 melanoma 98.3% | EKVX NSCLC 103% | SN12C renal 110% | UO-31 renal 96.5% | TK-10 renal; 10 µM unless noted 129% | ACHN renal 107% | CAKI-1 renal 107% | A498 renal 111% | CCRF-CEM leukemia 96.8% | MOLT-4 leukemia 91.4%

O=C(O)c1cccc([N+](=O)[O-])c1
inactive: SK-MEL-2 melanoma 112% | EKVX NSCLC 114% | SN12C renal 103% | UO-31 renal 89.6% | TK-10 renal; 10 µM unless noted 110% | ACHN renal 114% | CAKI-1 renal 100% | A498 renal 102% | CCRF-CEM leukemia 112% | MOLT-4 leukemia 101%

CC(=O)Nc1cccc(Cl)c1C
inactive: SK-MEL-2 melanoma 100% | EKVX NSCLC 101% | SN12C renal 99.7% | UO-31 renal 85.3% | TK-10 renal; 10 µM unless noted 95.5% | ACHN renal 106% | CAKI-1 renal 97.7% | A498 renal 93.3%

O=C(CC(=O)c1ccccc1O)c1ccccc1
inactive: SK-MEL-2 melanoma 131% | EKVX NSCLC 76.8% | SN12C renal 85.7% | UO-31 renal 87.3% | TK-10 renal; 10 µM unless noted 87.8% | ACHN renal 99% | CAKI-1 renal 92.2% | A498 renal 98.6%

C=C1CC/C=C(\C)C(=O)C[C@@H]2[C@@H]1CC2(C)C
active: TK-10 renal; 100 µM -73.6%
inactive: SK-MEL-2 melanoma 102% | EKVX NSCLC 104% | SN12C renal 114% | UO-31 renal 88.3% | TK-10 renal; 10 µM 123% | ACHN renal 102% | A498 renal 85% | CCRF-CEM leukemia 69.3% | MOLT-4 leukemia 93.5%

O=C(NN=C1CCCCC1)C(=O)NN=C1CCCCC1
inactive: SK-MEL-2 melanoma 91.2% | EKVX NSCLC 109% | SN12C renal 106% | UO-31 renal 95.6% | TK-10 renal; 10 µM unless noted 99% | ACHN renal 109% | CAKI-1 renal 110% | A498 renal 119% | CCRF-CEM leukemia 85.6% | MOLT-4 leukemia 90.9%

Nc1ccc(C(=O)c2ccc(N)c(Br)c2)cc1Br
inactive: EKVX NSCLC 50.9% | SN12C renal 29.2% | UO-31 renal 58.8% | TK-10 renal; 10 µM unless noted 22.5% | ACHN renal 33.4% | CAKI-1 renal 42.9% | A498 renal 28.6% | CCRF-CEM leukemia 13.4% | MOLT-4 leukemia 35.5%
active: SK-MEL-2 melanoma 8.1%

CCCCC(CC)COC(C)=O (centres undefined)
inactive: SK-MEL-2 melanoma 106% | EKVX NSCLC 101% | SN12C renal 101% | UO-31 renal 88.3% | TK-10 renal; 10 µM unless noted 102% | ACHN renal 106% | CAKI-1 renal 96.9% | A498 renal 86.3% | CCRF-CEM leukemia 108% | MOLT-4 leukemia 105%

CC(=O)OCC1=CC2OC(=O)C3=COC(OC4OC(CO)C(O)C(O)C4O)C1C32 (centres undefined)
inactive: SK-MEL-2 melanoma 138% | EKVX NSCLC 101% | SN12C renal 101% | UO-31 renal 96.7% | TK-10 renal; 10 µM 113% | TK-10 renal; 100 µM 81% and 93.8% | ACHN renal 111% | CAKI-1 renal 101% | CCRF-CEM leukemia 104% | MOLT-4 leukemia 141%

NC(=O)c1ccc(N=C(N)N=C(N)N)cc1
inactive: SK-MEL-2 melanoma 121% | EKVX NSCLC 73.5% | SN12C renal 110% | UO-31 renal 78.5% | TK-10 renal; 10 µM unless noted 77.5% | ACHN renal 112% | CAKI-1 renal 93.4% | A498 renal 106% | CCRF-CEM leukemia 99.6% | MOLT-4 leukemia 103%

Oc1ccccc1-c1nnco1
inactive: SK-MEL-2 melanoma 96.4% | EKVX NSCLC 107% | SN12C renal 83.2% | UO-31 renal 55% | TK-10 renal; 10 µM unless noted 95.4% | ACHN renal 83% | CAKI-1 renal 100% | A498 renal 75.9% | CCRF-CEM leukemia 89% | MOLT-4 leukemia 90.1%

COC(=O)c1cccnc1
inactive: SK-MEL-2 melanoma 93.2% | EKVX NSCLC 105% | SN12C renal 93.2% | UO-31 renal 78.9% | TK-10 renal; 10 µM unless noted 96.9% | ACHN renal 90.6% | CAKI-1 renal 94.8% | A498 renal 101% | CCRF-CEM leukemia 96.2% | MOLT-4 leukemia 98.3%

NCCC(=O)c1ccc(Cl)cc1
inactive: SK-MEL-2 melanoma 101% | EKVX NSCLC 110% | SN12C renal 108% | UO-31 renal 85.7% | TK-10 renal; 10 µM unless noted 102% | ACHN renal 121% | CAKI-1 renal 101% | A498 renal 107% | CCRF-CEM leukemia 103% | MOLT-4 leukemia 89.6%

CCN(CC)CCNc1ccc(CO)c2sc3ccccc3c(=O)c12
active: A498 renal -17.9% | MOLT-4 leukemia 8.97%
inactive: SK-MEL-2 melanoma 45.4% | EKVX NSCLC 65.6% | SN12C renal 37.5% | UO-31 renal 25.5% | TK-10 renal; 10 µM unless noted 46.4% | ACHN renal 20.4% | CAKI-1 renal 43.2% | CCRF-CEM leukemia 37%
